Hit rate of the full screen: of about 5,500 compounds, about 2,000 (36%) were called active. Not shown: some 18% with an inconclusive outcome. Rule as the data show it: active = normalized growth mostly below about 0.91 (no sharp cut-off); inconclusive = no clear call, values can overlap the other calls; inactive = mostly above about 0.92. Some of the results follow.
Test: chemical genetic growth profiling, strain panel (AID 1159580);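 also: tested at 20 µM; growth read once vehicle control cultures reached saturation at 30 °C; 1 = growth at the plate median or of vehicle wells; lower values mean less growth of the strain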
Details: growth OD

Measured: normalized growth

c1ccc2[nH]c(-c3cscn3)nc2c1
inactive: S. cerevisiae deletion strains, locus YKL068W, hits give low values 1 | S. cerevisiae deletion strains, locus YKL085W, strain MDH1 (second series), hits give low values 0.996 | S. cerevisiae deletion strains, locus YKL085W, strain MDH1, hits give low values 0.996 | S. cerevisiae deletion strains, locus YKL160W, strain elf1, hits give low values 1.01 | S. cerevisiae deletion strains, locus YKL190W, strain CNB1, hits give low values 0.993 | S. cerevisiae deletion strains, locus YKR001C, strain vps1, hits give low values 0.976 | S. cerevisiae deletion strains, locus YKR026C, strain gcn3, hits give low values 1.02 | S. cerevisiae deletion strains, locus YKR091W, strain srl3, hits give low values 1.01 | S. cerevisiae deletion strains, locus YLL001W, strain dnm1, hits give low values 1 | S. cerevisiae deletion strains, locus YLL026W, hits give low values 1.01 | S. cerevisiae deletion strains, locus YLL041C, strain sdh2, hits give low values 1.02 | S. cerevisiae deletion strains, locus YLR027C, strain aat2, hits give low values 1.01 | S. cerevisiae deletion strains, locus YLR039C, strain RIC1, hits give low values 0.963 | S. cerevisiae deletion strains, locus YLR058C, strain SHM2, hits give low values 0.997 | S. cerevisiae deletion strains, locus YLR102C, strain apc9, hits give low values 1.01 | S. cerevisiae deletion strains, locus YLR113W, strain HOG1, hits give low values 0.985 | S. cerevisiae deletion strains, locus YLR221C, strain rsa3, hits give low values 0.97 | S. cerevisiae deletion strains, locus YLR258W, strain gsy2, hits give low values 0.968 | S. cerevisiae deletion strains, locus YLR262C, strain YPT6 (second series), hits give low values 0.95 | S. cerevisiae deletion strains, locus YLR262C, strain YPT6, hits give low values 0.968 | S. cerevisiae deletion strains, locus YLR268W, strain sec22, hits give low values 0.945 | S. cerevisiae deletion strains, locus YLR320W, strain mms22, hits give low values 0.899 | S. cerevisiae deletion strains, locus YLR330W, strain CHS5, hits give low values 0.995 | S. cerevisiae deletion strains, locus YLR342W, strain FKS1 (second series), hits give low values 1.01 | S. cerevisiae deletion strains, locus YLR342W, strain FKS1, hits give low values 1 | S. cerevisiae deletion strains, locus YLR357W, strain rsc2, hits give low values 0.984 | S. cerevisiae deletion strains, locus YLR370C, strain arc18, hits give low values 0.975 | S. cerevisiae deletion strains, locus YLR371W, strain rom2, hits give low values 1.02 | S. cerevisiae deletion strains, locus YLR384C, strain iki3, hits give low values 1.01 | S. cerevisiae deletion strains, locus YLR418C, strain cdc73, hits give low values 0.979 | S. cerevisiae deletion strains, locus YML016C, strain PPZ1, hits give low values 0.997 | S. cerevisiae deletion strains, locus YML032C, strain rad52, hits give low values 0.979 | S. cerevisiae deletion strains, locus YML120C, strain ndi1, hits give low values 1 | S. cerevisiae deletion strains, locus YMR058W, strain fet3, hits give low values 0.993 | S. cerevisiae deletion strains, locus YMR078C, strain ctf18, hits give low values 1 | S. cerevisiae deletion strains, locus YMR125W, strain sto1, hits give low values 1.04 | S. cerevisiae deletion strains, locus YMR129W, hits give low values 1.01 | S. cerevisiae deletion strains, locus YMR205C, strain PFK2, hits give low values 0.982 | S. cerevisiae deletion strains, locus YMR223W, strain ubp8, hits give low values 1.02 | S. cerevisiae deletion strains, locus YMR231W, strain pep5, hits give low values 1.02 | S. cerevisiae deletion strains, locus YMR263W, strain SAP30, hits give low values 0.973 | S. cerevisiae deletion strains, locus YMR307W, strain GAS1, hits give low values 0.928 | S. cerevisiae deletion strains, locus YNL067W, strain RPL9B, hits give low values 0.961 | S. cerevisiae deletion strains, locus YNL071W, strain lat1, hits give low values 0.954 | S. cerevisiae deletion strains, locus YNL128W, strain TEP1, hits give low values 1.01 | S. cerevisiae deletion strains, locus YNL183C, strain NPR1, hits give low values 0.927 | S. cerevisiae deletion strains, locus YNL209W, strain ssb2, hits give low values 0.984 | S. cerevisiae deletion strains, locus YNL233W, strain BNI4, hits give low values 0.958 | S. cerevisiae deletion strains, locus YNL248C, strain rpa49, hits give low values 1.01 | S. cerevisiae deletion strains, locus YNL250W, strain rad50, hits give low values 1.04 | S. cerevisiae deletion strains, locus YNL271C, strain bni1, hits give low values 1 | S. cerevisiae deletion strains, locus YNL298W, strain CLA4, hits give low values 1.01 | S. cerevisiae deletion strains, locus YNL307C, strain MCK1, hits give low values 1 | S. cerevisiae deletion strains, locus YNL322C, strain KRE1 (second series), hits give low values 0.991 | S. cerevisiae deletion strains, locus YNL322C, strain KRE1, hits give low values 0.987 | S. cerevisiae deletion strains, locus YNR049C, strain mso1, hits give low values 1.01 | S. cerevisiae deletion strains, locus YNR052C, strain pop2, hits give low values 0.983 | S. cerevisiae deletion strains, locus YOL012C, strain htz1 2.38 | S. cerevisiae deletion strains, locus YOL147C, strain pex11, hits give low values 1.01 | S. cerevisiae deletion strains, locus YOR001W, strain rrp6, hits give low values 1 | S. cerevisiae deletion strains, locus YOR061W, strain CKA2, hits give low values 0.996 | S. cerevisiae deletion strains, locus YOR069W, strain VPS5, hits give low values 1 | S. cerevisiae deletion strains, locus YOR070C, strain gyp1, hits give low values 0.991 | S. cerevisiae deletion strains, locus YOR080W, strain dia2, hits give low values 1.01 | S. cerevisiae deletion strains, locus YOR083W, strain WHI5, hits give low values 0.977 | S. cerevisiae deletion strains, locus YOR106W, strain vam3, hits give low values 1.03 | S. cerevisiae deletion strains, locus YOR136W, strain idh2, hits give low values 0.995 | S. cerevisiae deletion strains, locus YOR144C, strain elg1, hits give low values 1.02 | S. cerevisiae deletion strains, locus YOR184W, strain ser1, hits give low values 0.932 | S. cerevisiae deletion strains, locus YOR231W, strain MKK1, hits give low values 1 | S. cerevisiae deletion strains, locus YOR265W, strain rbl2, hits give low values 0.997 | S. cerevisiae deletion strains, locus YOR270C, strain vph1, hits give low values 0.961 | S. cerevisiae deletion strains, locus YOR290C, strain snf2, hits give low values 0.944 | S. cerevisiae deletion strains, locus YOR316C, strain cot1, hits give low values 0.998 | S. cerevisiae deletion strains, locus YPL051W, strain arl3, hits give low values 0.991 | S. cerevisiae deletion strains, locus YPL078C, strain atp4, hits give low values 0.995 | S. cerevisiae deletion strains, locus YPL106C, strain sse1, hits give low values 1.08 | S. cerevisiae deletion strains, locus YPL240C, strain hsp82, hits give low values 0.997 | S. cerevisiae deletion strains, locus YPL256C, strain CLN2, hits give low values 0.957 | S. cerevisiae deletion strains, locus YPR119W, strain clb2, hits give low values 1.01 | S. cerevisiae deletion strains, locus YPR141C, strain kar3, hits give low values 1.01 | S. cerevisiae deletion strains, locus YPR163C, strain tif3, hits give low values 1 | S. cerevisiae deletion strains, locus YPR167C, strain met16, hits give low values 1 | S. cerevisiae deletion strains, strain wtn01, hits give low values 0.977 | S. cerevisiae strains, strain wild type, hits give low values 0.995
active: S. cerevisiae deletion strains, locus YML124C, strain tub3, hits give low values 0.636 | S. cerevisiae deletion strains, locus YNL153C, strain GIM3, hits give low values 0.0845 | S. cerevisiae deletion strains, locus YPL241C, strain CIN2, hits give low values 0.0871
